Hit rate of the full screen: of about 5,500 compounds, about 2,000 (36%) were called active. Inconclusive results (about 18%) are left out. Rule as the data show it: active = normalized growth mostly below about 0.91 (no sharp cut-off); inconclusive = no clear call, values can overlap the other calls; inactive = mostly above about 0.92. The list shows a part of the results.
Experiment: chemical genetic growth profiling, strain panel (AID 1159580);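 also: tested at 20 µM; growth read once vehicle control cultures reached saturation at 30 °C; 1 = growth at the plate median or of vehicle wells; lower values mean less growth of the strain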
Conditions: S. cerevisiae deletion strains, growth OD

Measured: normalized growth

O=C(CCCCCCCCC(=O)c1ccccc1)c1ccccc1
inactive: locus YAL013W, strain DEP1, active compounds read low 0.996 | locus YBR229C, strain ROT2, active compounds read low 1 | locus YCL061C, strain MRC1, active compounds read low 1.01 | locus YDL101C, strain DUN1, active compounds read low 1.01 | locus YDR150W, strain NUM1, active compounds read low 0.918 | locus YEL061C, strain CIN8, active compounds read low 1.01 | locus YGR078C, strain PAC10, active compounds read low 1.02 | locus YHR030C, strain SLT2, active compounds read low 0.964 | locus YHR087W, strain rtc3, active compounds read low 1.05 | locus YJL187C, strain SWE1, active compounds read low 1.02 | locus YJR043C, strain POL32, active compounds read low 1.01 | locus YJR075W, strain HOC1, active compounds read low 0.987 | locus YLR039C, strain RIC1, active compounds read low 1.04 | locus YLR058C, strain SHM2 (second series), active compounds read low 0.998 | locus YLR085C, strain ARP6, active compounds read low 0.998 | locus YLR262C, strain YPT6, active compounds read low 1.04 | locus YML094W, strain GIM5, active compounds read low 1.01 | locus YMR219W, strain ESC1, active compounds read low 0.999 | locus YMR263W, strain SAP30, active compounds read low 1 | locus YNL153C, strain GIM3, active compounds read low 0.994 | locus YNL298W, strain CLA4 (second series), active compounds read low 1.05 | locus YNL322C, strain KRE1, active compounds read low 1 | locus YNR030W, strain Alg12, active compounds read low 1.01 | locus YOL006C, strain TOP1, active compounds read low 1.01 | locus YPL055C, strain LGE1, active compounds read low 0.981 | locus YPL241C, strain CIN2, active compounds read low 1 | locus YPR135W, strain CTF4, active compounds read low 1

— PubChem BioAssay AID1159580 (chemical genetic matrix, 2015)
